IDE exosite inh = exo-site inhibitors of human IDE, primary screen, biochemical, fluorescence anisotropy, probe displacement. purified IDE, FL-6b probe fluorescence polarization; hits give low values. hit rate 6.3% among 17,000. AID 1259349, 2017. Insulin-degrading enzyme (Homo sapiens), P14735. z-score at 20 µM;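 active = z-score of -3 or lower, meaning strong loss of probe binding signal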;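 also: His-tagged human IDE residues 42-1019 made in E. coli with 30 nM FL-6b probe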
Target sequence (P14735 42-1019 limits assumed): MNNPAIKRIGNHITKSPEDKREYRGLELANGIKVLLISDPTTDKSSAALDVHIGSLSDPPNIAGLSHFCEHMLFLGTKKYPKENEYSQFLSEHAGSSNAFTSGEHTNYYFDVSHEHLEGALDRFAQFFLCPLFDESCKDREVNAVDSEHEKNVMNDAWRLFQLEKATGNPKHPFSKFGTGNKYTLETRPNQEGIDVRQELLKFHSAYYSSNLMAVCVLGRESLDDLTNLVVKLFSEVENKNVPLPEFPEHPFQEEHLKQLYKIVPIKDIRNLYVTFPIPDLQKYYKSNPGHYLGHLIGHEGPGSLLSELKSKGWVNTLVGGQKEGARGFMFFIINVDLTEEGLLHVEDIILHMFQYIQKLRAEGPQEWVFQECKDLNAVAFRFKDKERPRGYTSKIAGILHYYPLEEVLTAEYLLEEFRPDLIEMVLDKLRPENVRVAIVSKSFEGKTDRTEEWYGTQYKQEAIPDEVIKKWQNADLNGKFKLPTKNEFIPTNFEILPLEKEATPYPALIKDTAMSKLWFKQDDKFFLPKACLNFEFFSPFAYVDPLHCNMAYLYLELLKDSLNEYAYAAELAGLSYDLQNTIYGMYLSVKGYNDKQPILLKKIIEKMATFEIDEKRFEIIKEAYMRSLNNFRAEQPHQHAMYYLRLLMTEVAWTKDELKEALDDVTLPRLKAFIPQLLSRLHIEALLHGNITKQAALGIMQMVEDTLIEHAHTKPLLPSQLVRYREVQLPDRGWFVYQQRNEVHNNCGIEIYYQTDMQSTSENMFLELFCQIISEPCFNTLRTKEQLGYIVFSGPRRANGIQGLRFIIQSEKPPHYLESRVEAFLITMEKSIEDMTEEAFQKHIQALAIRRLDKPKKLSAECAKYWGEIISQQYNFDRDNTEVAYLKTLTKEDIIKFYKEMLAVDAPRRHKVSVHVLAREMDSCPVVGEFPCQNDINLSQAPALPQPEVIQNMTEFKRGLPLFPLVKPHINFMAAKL
Starred values were filed as active, the others as inactive; ! = not confirmed by another sample. Many of the other results were omitted from the sample, so hits are more common in it than they were.

SMILES	IDE exosite inh
CC(C)C#Cc1ccc([C@H]2[C@H](CO)N3C(=O)CN(C(=O)c4ccccn4)C[C@@H]23)cc1	1.4
CCCC#Cc1ccc([C@@H]2[C@@H](CO)N3CCCCN(S(=O)(=O)CC)C[C@H]23)cc1	3
COc1ccc(-c2ccccc2[C@H]2[C@@H](C#N)N(C(=O)NC3CCCCC3)[C@H]2CO)cc1	1.3
C/C=C/c1ccc([C@H]2[C@@H](CO)N(C(=O)CC)[C@@H]2CN(C)C(=O)NC(C)C)cc1	1.9
OC[C@@H]1[C@@H](c2ccc(-c3cccnc3)cc2)[C@H]2CN(CC3CC3)CCCCN12	-1.2
O=C(Nc1cccc(F)c1)N1C[C@@H]2N[C@H](C1)C2c1ccc(-c2ccccc2F)cc1 (stereo partly drawn)	-0.69
O=C(NC[C@H]1N[C@H](CO)[C@@H]1c1ccc(-c2ccccc2)cc1)C1CCC1	-3.5*
CN1CCCCN2[C@H](CO)[C@@H](c3ccc(/C=C/c4ccccc4)cc3)[C@H]2C1	-5.4*
O=C(C1CCOCC1)N1C[C@@H]2N[C@H](C1)C2c1ccc(/C=C/c2ccccc2)cc1 (stereo partly drawn)	-7.6*!
CN(C)CC(=O)N1C[C@@H]2N[C@H](C1)C2c1ccc(/C=C/c2ccccc2)cc1 (stereo partly drawn)	-5.6*!
COCC(=O)N1[C@@H](C#N)[C@@H](c2ccc(C#Cc3ccccc3F)cc2)[C@@H]1CO	0.64
O=C1N[C@@H](Cc2ccccc2)COCc2cn(nn2)CC[C@@H]1Cc1cccc(F)c1	0.9
COc1ccccc1S(=O)(=O)N1[C@@H]2CNC[C@H]1C2c1ccc(-c2cccnc2)cc1 (stereo partly drawn)	0.96
CC(=O)NC[C@@H]1[C@H](c2ccc(-c3ccccc3F)cc2)[C@H](CO)N1C(C)=O	2.9
OC[C@@H]1[C@H](c2ccc(C#Cc3ccccc3)cc2)[C@H]2CN(CC3CCOCC3)CCCCN12	-4.4*
Cc1ccccc1-c1ccc([C@@H]2[C@H]3CN(S(C)(=O)=O)CC(=O)N3[C@H]2CO)cc1	-5.1*
O=S(=O)(Cc1ccccc1)N1C[C@@H]2N[C@H](C1)C2c1ccc(-c2ccccc2)cc1 (stereo partly drawn)	-0.52
CCN1[C@@H]2Cn3c(ccc(-c4ccccc4OC)c3=O)[C@H]1[C@@H](C(=O)NCc1ccccn1)[C@@H]2CO	0.42
O=C(c1cccc(F)c1)N1CC(=O)N2[C@@H](CO)[C@@H](c3ccc(C#Cc4ccc(F)cc4)cc3)[C@@H]2C1	-0.9
O=C(Nc1ccc2c(c1)OCO2)N1[C@@H]2CNC[C@H]1C2c1ccc(-c2cccnc2)cc1 (stereo partly drawn)	-2.1
C[C@@H]1CN([C@@H](C)CO)C(=O)c2c(c3ccccc3n2C)-c2ccccc2CO[C@H]1CN(C)C(=O)Nc1ccccc1C(F)(F)F	-0.51
Cc1cccc(-c2ccc([C@H]3[C@@H](CO)N4C(=O)CN(C(=O)c5ccccc5)C[C@@H]34)cc2)c1	-2.5
CN(C)C(=O)c1ccc(-c2ccc([C@@H]3[C@@H](CO)N4CCCCN(Cc5ccncc5)C[C@@H]34)cc2)cc1	2.6
COCC(=O)Nc1ccc2c(c1)C(=O)N(C)[C@H]1CC[C@@H](CC(=O)N3CCc4ccccc4C3)O[C@H]1CO2	-0.3
COc1ccc2c3c(n(C)c2c1)[C@H](CO)N(Cc1ccccc1OC)CC31CN(C)C1	-1.3
SMILES	IDE exosite inh
O=C(C1CCOCC1)N1CC(=O)N2[C@H](C1)[C@H](c1ccc(-c3ccccc3F)cc1)[C@@H]2CO	0.93
CCCC#Cc1ccc([C@@H]2[C@H]3CN(S(=O)(=O)CC)CCCCN3[C@H]2CO)cc1	-0.062
O=C(C1CCOCC1)N1CC(=O)N2[C@@H](CO)[C@H](c3ccc(Br)cc3)[C@@H]2C1	4.2
CCC(=O)N1CCCCN2[C@H](CO)[C@H](c3ccc(C#Cc4cccnc4)cc3)[C@@H]2C1	-10*
O=S(=O)(Cc1ccccc1)N1CCCCN2[C@H](C1)[C@H](c1ccc(-c3cccnc3)cc1)[C@@H]2CO	-0.26
CCCN1C[C@H](C)[C@H](OC)CN(C)C(=O)c2cc(NS(=O)(=O)c3ccccc3)ccc2OC[C@@H]1C	0.52
O=C(Nc1ccccc1)N1CC(=O)N2[C@H](CO)[C@H](c3ccc(-c4ccc(F)cc4)cc3)[C@@H]2C1	2.5
C[C@H](NC(=O)C[C@@H]1C[C@H]2c3cc(NS(=O)(=O)c4ccc(F)cc4)ccc3O[C@H]2[C@@H](CO)O1)c1ccccc1	-1.8
CCS(=O)(=O)Nc1ccc2c(c1)C(=O)N(C)[C@H]1CC[C@@H](CC(=O)N[C@@H]3CCN(Cc4ccccc4)C3)O[C@@H]1CO2	0.77
C[C@@H]1CN([C@@H](C)CO)C(=O)CCCn2nncc2CO[C@H]1CN(C)C(=O)Nc1ccc2c(c1)OCCO2	-1.1
COc1ccccc1-c1ccc([C@H]2[C@@H](CO)N3CCCCN(C(=O)CN4CCOCC4)C[C@H]23)cc1	-2.8
Cc1cccc(S(=O)(=O)N2CCCCN3[C@H](CO)[C@H](c4ccc(-c5cccnc5)cc4)[C@H]3C2)c1	4.9
O=C(NC1CCCC1)N1CC(=O)N2[C@H](CO)[C@H](c3ccc(/C=C/c4ccccc4)cc3)[C@@H]2C1	-0.53
COc1ccc(CNC(=O)C[C@@H]2C=C[C@H](NC(=O)c3cccc(F)c3)[C@@H](CO)O2)cc1	-0.7
Cc1cccc(-c2ccc([C@H]3[C@@H](CO)N4CCCCN(CCC(F)(F)F)C[C@H]34)cc2)c1	-3.6*
OC[C@@H]1[C@H](c2ccc(-c3ccccc3F)cc2)[C@@H]2CN(Cc3cncnc3)CCCCN12	-1.6
COc1ccccc1C#Cc1ccc([C@H]2[C@@H](CO)N(C(=O)C3CC3)[C@H]2C#N)cc1	-7.5*
COCC(=O)NC[C@@H]1[C@@H](c2ccc(-c3ccccc3)cc2)[C@@H](CO)N1C(C)=O	-1.7
Cc1ccccc1-c1ccc([C@H]2[C@H](CO)N3C(=O)CN(S(C)(=O)=O)C[C@@H]23)cc1	-1.4
Cc1ccccc1-c1ccc([C@@H]2[C@H](CO)N3C(=O)CN(C(=O)c4ccncc4)C[C@@H]23)cc1	-5.3*
CS(=O)(=O)N1CC(=O)N2[C@@H](CO)[C@H](c3ccc(C#CC4CCCC4)cc3)[C@@H]2C1	-0.15
O=C(Nc1cc(F)ccc1F)N1CC(=O)N2[C@H](CO)[C@@H](c3ccc(-c4cccnc4)cc3)[C@H]2C1	1.9
CCC(=O)N1CCCCN2[C@@H](CO)[C@@H](c3ccc(-c4cccc(C#N)c4)cc3)[C@@H]2C1	0.4
C[C@H]1CN([C@@H](C)CO)C(=O)CCCn2cc(nn2)CO[C@H]1CN(C)C(=O)c1ccc(N2CCN(C)CC2)cc1	-0.66
O=C(C1CCCC1)N1CC(=O)N2[C@H](C1)[C@H](c1ccc(-c3ccccc3F)cc1)[C@@H]2CO	-2.9
SMILES	IDE exosite inh
COc1cccc(-c2ccc(C3[C@H]4CNC[C@@H]3N4C(=O)Nc3ccc4c(c3)OCO4)cc2)c1 (stereo partly drawn)	-2.8
C[C@@H]1CNC(=O)[C@H](Cc2ccc(C(F)(F)F)cc2)CCn2nncc2COC1	1.1
COc1ccc(-c2ccc([C@H]3[C@H](CO)N4C(=O)CN(Cc5ccc(F)cc5)C[C@@H]34)cc2)cc1	2.1
Cc1ccccc1-c1ccc([C@H]2[C@H](CO)N3C(=O)CN(C(=O)NC4CCCC4)C[C@@H]23)cc1	-21*
C[C@H](O)C#Cc1ccc([C@H]2[C@@H](CO)N3CCCCN(C(=O)Nc4ccccc4)C[C@H]23)cc1	1.2
O=C(C1CCC1)N1CC(=O)N2[C@H](CO)[C@H](c3ccc(Br)cc3)[C@H]2C1	0.01
C/C=C/c1ccc([C@H]2[C@@H](CO)N(C(=O)CC)[C@H]2CN(C)Cc2cncnc2)cc1	-0.73
CCC(=O)N1CC(=O)N2[C@H](C1)[C@H](c1ccc(C#Cc3cccc(OC)c3)cc1)[C@@H]2CO	-9.2*
CCC(=O)N1C[C@@H](C)[C@@H](OC)CN(C)C(=O)c2cc(NC(=O)Nc3ccc(Cl)cc3)ccc2OC[C@H]1C	0.77

Screens as filed in PubChem.
